Screening data (PubChem)
Rows were chosen to be rich in hits. Some 1.9% of all compounds tested hit in one or more screens of this group.
PP1 counter: counter-screen for PP5 inhibitors: inhibitors of human PP1-alpha. purified PP1alpha, OMFP fluorescence. inhibition, % at 6.7 µM. AID 2235. P62136. 320,000 compounds, 0.9% hits;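 active = inhibition above the mean inhibition of all tested compounds plus 3 SD, computed separately for each screening campaign, cut at about 15% in these data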
H9c2 protect: protects H9c2 cardiomyocytes from peroxide injury. H2O2 injury protection, ATPLite, 2 h. protection from H2O2 cell death, % at 20 µM. 360,000 compounds, 0.63% hits. AID 588492;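 active = compounds giving at least 50% protection of heart cells from peroxide-induced death in the single-dose screen, raw or plate-pattern-corrected value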;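 note: 0% = DMSO wells with peroxide and 100% = DMSO wells without peroxide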
ATG4B inhibitor: ATG4B (human) cysteine protease inhibition; Q9Y4P1; ATG4B cleavage of LC3-PLA2, NBD-HPC fluorescence, 1 h; inhibition, % at 8.33 µM; 340,000 compounds, 0.51% hits; in the data active = inhibition above about 40%
Target sequence (Q9Y4P1 whole entry, looked up): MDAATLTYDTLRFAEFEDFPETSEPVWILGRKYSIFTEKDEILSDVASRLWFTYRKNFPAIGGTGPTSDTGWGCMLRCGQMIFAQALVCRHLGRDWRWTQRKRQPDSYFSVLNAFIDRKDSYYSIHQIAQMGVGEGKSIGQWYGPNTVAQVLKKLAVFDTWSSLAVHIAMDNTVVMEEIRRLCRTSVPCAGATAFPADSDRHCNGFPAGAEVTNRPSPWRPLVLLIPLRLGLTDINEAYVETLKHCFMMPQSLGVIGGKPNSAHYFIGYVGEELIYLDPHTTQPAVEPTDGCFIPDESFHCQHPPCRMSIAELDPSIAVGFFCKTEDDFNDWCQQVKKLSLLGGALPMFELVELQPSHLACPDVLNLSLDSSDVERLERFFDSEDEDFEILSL
PP5 inh: inhibitors of human protein phosphatase 5 (PP5). purified PP5c, OMFP substrate fluorescence. inhibition, % at 6.7 µM. 320,000 compounds, 0.18% hits;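 active = inhibition above the campaign's mean inhibition across all tested compounds plus 3 SD, cut at about 9.5% in these data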;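 note: 0% = DMSO only and 100% = 100 µM cantharidin control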
ATG4B confirm: confirmation of human ATG4B inhibitors. AID 504757. inhibition, % at 8.33 µM. ATG4B protease fluorescent substrate cleavage assay. shares compounds with ATG4B inhibitor. 320 compounds, 92% hits; in the data active = inhibition above about 39%
PLA2 counter: counter-screen for ATG4B inhibitors: human phospholipase A2. shares compounds with ATG4B inhibitor. purified PLA2, NBD-C6-HPC fluorescence, 45 min. inhibition, % at 8.33 µM. 1,600 compounds, 66% hits; in the data active = inhibition above about 50%
Target sequence (P04054 whole entry, looked up): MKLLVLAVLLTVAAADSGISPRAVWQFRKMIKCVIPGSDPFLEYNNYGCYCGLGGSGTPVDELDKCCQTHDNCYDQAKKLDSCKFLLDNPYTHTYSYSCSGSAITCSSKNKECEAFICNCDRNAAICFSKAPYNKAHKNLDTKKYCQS
Starred values were filed as active, the others as inactive.

`CCc1ccc2c(c1)NC(=O)C2(C)Cc1ccc(Cl)s1` (centres undefined) gave H9c2 protect -10.
CC1(C)CC(=O)c2c(O)cc(OCC(=O)Nc3ccc(CCO)cc3)cc2O1 was read as PP1 counter -7, H9c2 protect -5, ATG4B inhibitor -5 and PP5 inh -2.
`CCOC(=O)C1CCCN(C(=O)c2ccc3c(=O)n(Cc4ccccc4OC)c(=S)[nH]c3c2)C1` (centres undefined) gave PP1 counter 2, H9c2 protect -3, ATG4B inhibitor 51*, PP5 inh 6, ATG4B confirm 74* and PLA2 counter 44.
Cc1cc([N+](=O)[O-])nn1CCCC(=O)Nc1cc(Oc2ccccc2)cc([N+](=O)[O-])c1 was read as PP1 counter -2, H9c2 protect 3, ATG4B inhibitor 55*, PP5 inh 2 and PLA2 counter 58*.
Cc1ccc(NC(=O)COC(=O)CCc2nc3ccccc3c(=O)[nH]2)cc1Cl was read as PP1 counter -2, H9c2 protect 38, ATG4B inhibitor -12 and PP5 inh 0.
Screening CN(C)c1cccc(C(=O)n2cc(C(=O)c3cc(F)ccc3O)cn2)c1 returned PP1 counter -1, H9c2 protect 18, ATG4B inhibitor 51*, PP5 inh 1, ATG4B confirm 50* and PLA2 counter 2.
For COc1cc(C(N)=O)cc(Br)c1OCc1ccccc1 the results were PP1 counter 0, H9c2 protect -7, ATG4B inhibitor 70*, PP5 inh 5 and PLA2 counter 71*.
COC(=O)N1C/C=C\C(c2ccc(OC)cc2)N(Cc2ccc(F)cc2)C(=O)C1 (centres undefined) was read as PP1 counter 2, H9c2 protect 6, ATG4B inhibitor 5 and PP5 inh -1.
For COc1cc2c(cc1OC)C(c1cc(OC)c(OC)cc1[N+](=O)[O-])N(C(C)=O)CC2 (centres undefined) the results were PP1 counter 2, H9c2 protect 8, ATG4B inhibitor 2 and PP5 inh -1.
`O=C(CSc1nnc(COc2ccccc2)n1-c1ccccc1)c1cccs1` gave PP1 counter 4, H9c2 protect -3, ATG4B inhibitor 54*, PP5 inh 0 and PLA2 counter 55*.
`CCCCn1c(SCC(=O)NCc2ccco2)nc2ccccc2c1=O` gave PP1 counter -2, H9c2 protect 16, ATG4B inhibitor 6 and PP5 inh -1.
`Oc1ccc(CN2CCN(Cc3ccccc3)CC2)c2cccnc12` gave PP1 counter 7, H9c2 protect 40, ATG4B inhibitor -5 and PP5 inh 2.
Screening COc1cc(C(=O)NNC(=O)COc2cccc(F)c2)ccc1OCC(=O)N1CCOCC1 returned PP1 counter -3, H9c2 protect 2, ATG4B inhibitor 4 and PP5 inh -1.
Screening N#Cc1c(NC(=O)C2CC(c3ccccc3Cl)=NO2)sc2c1CCC2 (centres undefined) returned PP1 counter 4, H9c2 protect -9, ATG4B inhibitor 51*, PP5 inh 1, ATG4B confirm 63* and PLA2 counter 35.
For CC(C)c1ccccc1OCC(=O)NC1CCCc2ccccc21 (centres undefined) the results were PP1 counter 2, H9c2 protect -4, ATG4B inhibitor 48*, PP5 inh 5, ATG4B confirm 65* and PLA2 counter 45.
Screening O=C1CCC(=O)N1CC(=O)N1CCCc2ccccc21 returned PP1 counter -4, H9c2 protect -3, ATG4B inhibitor 5 and PP5 inh -1.
Screening COc1ccc(CN2C(=NC(=O)c3ccccc3)SC3CS(=O)(=O)CC32)cc1 (centres undefined) returned PP1 counter -2, H9c2 protect -8, ATG4B inhibitor 3 and PP5 inh 0.
`CC(C)OC(=O)[C@H]1[C@H](c2ccc(Cl)cc2)[C@@](C#N)(C(N)=O)[C@@H]2C=CC(C(N)=O)=CN21` gave H9c2 protect -6, ATG4B inhibitor 64* and PLA2 counter 74*.
Screening Cc1cccc(N=Cc2cc(Br)cc(Cl)c2O)c1 returned PP1 counter -1, H9c2 protect 54*, ATG4B inhibitor 40*, PP5 inh -1, ATG4B confirm 63* and PLA2 counter 31.
CCOC(=O)c1ccc(NC(=O)NCc2ccccc2)cc1 was read as PP1 counter -1, H9c2 protect -4, ATG4B inhibitor 49*, PP5 inh 0 and PLA2 counter 56*.
For C=CCN1C(=O)C(Cc2ccccc2Cl)SC1=Nc1ccc(C(=O)O)cc1 (centres undefined) the results were PP1 counter -1, H9c2 protect -1, ATG4B inhibitor 55*, PP5 inh 4 and PLA2 counter 59*.
O=C(O)c1cc(NN=Nc2cccc([N+](=O)[O-])c2)cc([N+](=O)[O-])c1 was read as PP1 counter -1, H9c2 protect 3, ATG4B inhibitor 83*, PP5 inh 0 and PLA2 counter 87*.
`CCOc1cccc(/C=N/N=C/c2cccc(OCC)c2O)c1O` gave H9c2 protect -2 and ATG4B inhibitor 6.
`CCC(C)Sc1cccc(-c2nc3ccccn3c2NCc2ccccc2)c1` (centres undefined) gave H9c2 protect -9 and ATG4B inhibitor 17.
Screening CC/C=C\C/C=C\C/C=C\CCCCCCCC(=O)O returned PP1 counter 1, H9c2 protect 1, ATG4B inhibitor 46*, PP5 inh 0, ATG4B confirm 63* and PLA2 counter 27.
`CC(C)(C)OC(=O)NCCCC1=CC2=CC(=O)C(C)(OC(=O)c3ccc(Cl)nc3)C(=O)C2=CO1` (centres undefined) gave PP1 counter 7 and PP5 inh 1.
N#CC1C(=N)Cc2ccccc2-c2ccccc21 (centres undefined) was read as H9c2 protect -4 and ATG4B inhibitor -3.
Screening Cc1ccc(CS(=O)Cc2ccc(C(=O)NCc3ccccc3Br)o2)cc1 (centres undefined) returned PP1 counter -3, H9c2 protect 2, ATG4B inhibitor 63*, PP5 inh -1 and PLA2 counter 69*.
For COc1ccccc1NC(=O)c1ccc[n+]([O-])c1 the results were PP1 counter -4, H9c2 protect 0, ATG4B inhibitor -8 and PP5 inh -2.
Screening CC(=O)Nc1ccc(S(=O)(=O)N(C)CC(=O)Nc2ccccc2N2CCOCC2)cc1 returned PP1 counter -1, H9c2 protect 13, ATG4B inhibitor 7 and PP5 inh -1.
For COc1ccc(-c2csc(NC(=O)c3ccccc3NS(=O)(=O)c3ccc(C)cc3)n2)cc1 the results were PP1 counter 13, H9c2 protect -25, ATG4B inhibitor 74*, PP5 inh 4 and PLA2 counter 68*.
For COc1ccc(Nc2cc(C(=O)N3CCc4ccccc4C3)c3ccccc3n2)c(OC)c1 the results were PP1 counter 1, H9c2 protect -8, ATG4B inhibitor 68*, PP5 inh 3 and PLA2 counter 82*.
For COC(=O)c1ccccc1C(=O)N(Cc1cccnc1)CC1CCCN(C2CCCCC2)C1 (centres undefined) the results were PP1 counter -5, H9c2 protect 1, ATG4B inhibitor 34 and PP5 inh 3.
